Laboratory results taken from PubChem BioAssay AID940 (Emory University Molecular Libraries Screening Center, 2007).
Values joined by “and” are separate entries in the source; they are usually repeats but may differ in a detail not shown here. Equal entries are not always repeated. The campaign covered roughly 260,000 compounds. About 2,200 (0.85%) were called active. The sample holds actives, similar compounds and a random draw of the others, so the mix is not that of the screen. A number with no mark means an inactive call.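 Rule for the calls: active = compounds whose cAMP rise, as percent of the full-agonist control response, exceeds 60; inactive = the rest.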

Biological target: Prostaglandin E2 receptor EP2 subtype (Homo sapiens) (UniProt P43116)
Sequence (P43116 whole entry, looked up): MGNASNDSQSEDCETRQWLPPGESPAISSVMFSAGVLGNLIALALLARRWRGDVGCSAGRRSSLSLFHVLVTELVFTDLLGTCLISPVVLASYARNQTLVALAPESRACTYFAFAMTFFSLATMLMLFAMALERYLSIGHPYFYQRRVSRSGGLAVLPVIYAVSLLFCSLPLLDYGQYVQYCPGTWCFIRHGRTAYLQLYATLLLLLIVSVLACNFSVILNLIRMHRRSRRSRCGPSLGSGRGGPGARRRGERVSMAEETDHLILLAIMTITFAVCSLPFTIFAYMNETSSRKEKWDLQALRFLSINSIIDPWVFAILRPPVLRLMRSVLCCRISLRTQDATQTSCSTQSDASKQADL
Experiment: EP2 receptor modulators, cAMP readout, primary screen, cell-based, HTRF cAMP, PGE2 stimulation (AID 940);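 note: rat C6 glioma line stably carrying human EP2 under a CMV promoter; the protocol text gives 20 µM as final concentration; 100% = response of wells given 1 µM PGE2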
Conditions: EP2-expressing cells, cAMP HTRF FRET, PGE2 co-stimulation; at 25 µM; stronger effect = higher value

SMILES	induction
CN(C)c1ccc(/C=N/N(Cc2ccccc2)c2ccccc2)cc1	23.9%
O=C(CCSc1nc(-c2ccco2)cc(C(F)(F)F)n1)NC1CCCCC1	-7.93%
COCC(=O)Nc1nnc(Cc2ccccc2)s1	-1.1%
COC(=O)Cn1cnc2sc(C(=O)OC)c(C)c2c1=O	-5.66%
C/C=N/N(c1ccccc1)c1ccccc1	64.5% (active)
CCOC(=O)C1=C(CN2CCc3ccccc32)NC(=O)NC1c1ccc(Cl)cc1 (stereo not drawn)	68.2% (active)
CCOC(=O)c1sc2nc(C)[nH]c(=O)c2c1C	15.6%
CCOc1ccc2[nH]c(=O)c(CN(Cc3ccccc3)Cc3nnnn3C3CCCC3)cc2c1	-7.93%
Cc1cc(-c2cnc(C)nc2C2CCN(C(=O)Cc3ccc(C)s3)CC2)on1	-15.1%
CCc1ccc2[nH]c(=O)c(CN(Cc3ccc(F)cc3)Cc3nnnn3C(C)(C)C)cc2c1	62.5% (active)
O=C(Nc1cccc2ccccc12)C1CCN(C(=O)c2cccc(Cl)c2)CC1	-52%
C/C(=N\NC(=S)NC(C)C)c1ccc(C(C)(C)C)cc1	8.13%
c1ccc(-c2cc(N3CCCCC3)c3ccccc3n2)cc1	40.2%
CCCc1nc(SCC(=O)N2CCCC2)c2c(C)c(C)sc2n1	1.9%
Cc1cnc(C(=O)NC(C)c2nc(-c3ccncc3)n[nH]2)cn1 (stereo not drawn)	-35.1%
Nc1nc(Br)c2ccccc2c1-c1ccc(F)cc1	62% (active)
COc1ccc(C)c(Cn2c(-c3nonc3N)nc3ccccc32)c1	69% (active)
COc1ccc(C2CC(c3cccs3)=NN2c2ccc(F)cc2)cc1OC (stereo not drawn)	13.2%
CCCc1cc(-c2n[nH]c(=S)n2CC)c2ccccc2n1	20.9%
COc1ccc(C(=O)N2CC3(C)CC2CC(C)(C)C3)cc1OC (stereo not drawn)	-6.8%
C=CCn1c(=O)c(C(=O)Nc2cccc(C)n2)c(O)c2ccccc21	2.07%

SMILES	induction
CN(C)Cc1ccc(F)cc1Sc1cc(Cl)ccc1Cl	75.3% (active)
Cn1c(C(=O)O)ccc1S(=O)(=O)N(Cc1ccccc1)Cc1ccccc1	21.3%
O=C(COC(=O)c1ccccn1)Nc1cccc2ccccc12	-6.19%
O=c1c2ccccc2nc2n1C1(CCCCC1)Cc1ccccc1-2	68.8% (active)
CC(C)CCSc1ncnc2c1oc1nc3c(cc12)COC(C)(C)C3	29.9%
Cc1nc(N)[nH]c(=O)c1Oc1cccc(C(F)(F)F)c1	22.3%
CC(C)NC(=S)NN=C1CCCCCCCCCCC1	68.3% (active)
c1ccc(C(c2ccccc2)N2CCN(Cc3nnnn3C3CCCCC3)CC2)cc1	56.5%
Cc1cc(=O)[nH]c(SCC(N)=O)c1C#N	24.2%
Cc1sc2ncnc(NCC(=O)O)c2c1C	2.64%
COC(=O)Cn1c(C)nc2ccccc2c1=O	6.77%
CCOc1ccc(OCC)c(NC(=O)CSc2ncnc3sc(C)c(C)c23)c1	40.1%
CCCn1cnc2sc(C)c(-c3ccc(Cl)cc3)c2c1=O	36.5%
COc1ccc(-c2nc(SCC(=O)O)n[nH]2)cc1	-21.9%
C=COCCNC(=O)C1CCN(c2nc3ccccc3n2CC)CC1	-36.5%
Cc1n[nH]c(=S)n1/N=C/c1ccc(Br)o1	-3.02%
O=C(CSc1nnc(-c2ccccc2)o1)N1CCOCC1	1.42%
CCN1CCN(C(=O)[C@H]2C[C@@H](c3ccc(OC)c(OC)c3)NS(=O)(=O)N2C)CC1	-8.26%
CCc1ccc(NC(=O)C2CCN(C(=O)c3cccs3)CC2)cc1	15.7%
CCC(c1nnnn1C1CCCC1)N(Cc1cccs1)Cc1cc2cccc(C)c2[nH]c1=O (stereo not drawn)	46.6%
Cc1ccc(Nc2ccc(C(N)=O)cc2[N+](=O)[O-])cc1	-57.7%

SMILES	induction
CCc1c(C)nc(NC2CCN(C(=O)c3cccc(N(C)C)c3)CC2)[nH]c1=O	-19.1%
CN(C(=O)Cc1ccccc1F)c1nc2c(s1)CCc1occc1-2	-25.4%
Cc1ccc(C(=O)OC2CCCN(C)C2)cc1 (stereo not drawn)	11.9% and -29.7%
COCCNC(=O)Cn1nc2c(C)cc3cc(C)cc(C)c3n2c1=O	-32.1%
CCCCOc1ccc(-c2nnc(-c3ccco3)o2)cc1	66.9% (active)
Cc1ccc(Nc2cc(C)nc3c(C)ccc([N+](=O)[O-])c23)cc1	66.4% (active)
Cc1ccc(-c2nsc3c(SCC(=O)N(C)C4CCCCC4)ncnc23)cc1	34.6%
Cc1cc2cc(CN(CCO)C(c3nnnn3CC3CCCO3)C(C)C)c(=O)[nH]c2cc1C (stereo not drawn)	-0.77%
CSc1nc2ccccc2c(=O)n1Cc1ccc(F)cc1	80.8% (active)
Cc1ccc(NC(=O)c2c(NC(=O)CCC(=O)O)sc3c2CCCCC3)cc1	12.1% and -20.9%
Cc1cc(NC(=O)CN2CCCC(C)C2)n(-c2nc3ccccc3s2)n1 (stereo not drawn)	77.7% (active)
CC(C)(C)c1nc2ccccc2c(=O)n1N1C(=O)c2ccccc2C1=O	65.2% (active)
CCn1c2ccccc2c2cc(CC(N)=O)ccc21	13.3%
Cc1cccc(-n2c(C)c3c(C)nnc(C)c3c2C)c1	-24.2%
Cc1ccccc1C(=O)Nc1ccc(N2CCCCCC2)cc1	-79.9%
Cn1c(=O)sc2cc(S(=O)(=O)NC3(c4ccccc4F)CC3)ccc21	-176%
Cc1ccc(N(C(=O)Cn2nnc3ccccc32)C(C(=O)NC2CCCC2)c2ccsc2)cc1 (stereo not drawn)	20.6%
CSc1ccccc1C(=O)Nc1cccc(C(C)=O)c1	10.1%
CCCNc1ncnc2sc(C)c(C)c12	17.6%
COc1ccc(C2(NCc3ccccc3-n3cccn3)CC2)cc1	7.61%
COC(=O)c1ccc(S(=O)(=O)N(CCO)Cc2ccccc2)n1C	-22.6%
